The record followed here is ChEMBL document CHEMBL3988442, “University of Dundee, Small-Polar-MMV Screening Library” (2021).

Holding throughout (parameters): scale not given: direction of the effect not stated beside the values
The target of assay [1] is Protein translocase subunit SecA (Escherichia coli (strain K12)) (UniProt P10408). Put plainly: Assay to Identify E. coli SecA ATPase Inhibitors. The class given is functional. To be noted: 30 µM.
The target of assay [2] is T1, Ubiquitin-activating enzyme e1, putative (Leishmania donovani (strain BPK282A1)) (UniProt E9BSI1).
T1 sequence (whole entry): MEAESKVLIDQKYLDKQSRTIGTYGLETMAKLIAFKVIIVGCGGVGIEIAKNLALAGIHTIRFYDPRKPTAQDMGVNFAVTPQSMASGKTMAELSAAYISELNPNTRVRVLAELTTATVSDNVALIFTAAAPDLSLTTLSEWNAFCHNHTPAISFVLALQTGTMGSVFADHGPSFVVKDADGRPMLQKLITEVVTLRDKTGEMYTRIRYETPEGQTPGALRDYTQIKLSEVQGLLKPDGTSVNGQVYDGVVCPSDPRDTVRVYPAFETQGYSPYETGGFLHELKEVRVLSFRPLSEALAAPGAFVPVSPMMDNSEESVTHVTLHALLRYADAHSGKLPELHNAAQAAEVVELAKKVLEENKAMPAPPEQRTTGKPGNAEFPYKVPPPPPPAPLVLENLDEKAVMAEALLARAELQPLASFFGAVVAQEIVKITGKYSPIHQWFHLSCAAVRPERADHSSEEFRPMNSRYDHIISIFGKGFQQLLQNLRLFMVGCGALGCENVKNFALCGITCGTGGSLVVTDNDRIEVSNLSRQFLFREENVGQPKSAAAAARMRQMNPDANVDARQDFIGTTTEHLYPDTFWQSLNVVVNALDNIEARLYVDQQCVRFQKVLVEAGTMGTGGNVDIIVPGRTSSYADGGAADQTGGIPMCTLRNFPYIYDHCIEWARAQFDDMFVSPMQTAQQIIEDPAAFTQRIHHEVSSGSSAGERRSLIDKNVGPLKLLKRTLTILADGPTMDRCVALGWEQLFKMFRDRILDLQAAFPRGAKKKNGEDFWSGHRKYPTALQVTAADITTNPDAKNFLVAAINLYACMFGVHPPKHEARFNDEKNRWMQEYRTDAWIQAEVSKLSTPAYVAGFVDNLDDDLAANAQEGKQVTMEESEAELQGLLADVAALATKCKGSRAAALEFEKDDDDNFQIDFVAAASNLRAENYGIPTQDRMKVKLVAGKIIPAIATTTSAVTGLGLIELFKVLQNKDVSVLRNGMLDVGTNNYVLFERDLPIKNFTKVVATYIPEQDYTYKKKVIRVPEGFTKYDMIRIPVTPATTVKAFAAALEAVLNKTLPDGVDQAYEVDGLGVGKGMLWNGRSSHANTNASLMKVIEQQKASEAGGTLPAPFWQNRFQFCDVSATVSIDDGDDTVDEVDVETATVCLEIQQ
Briefly: Leishmania donovani Ubiquitin Activating Enzyme (LdE1). The class given is functional. As to conditions: 30 µM.

The target of assay [3] is Sialic acid-binding Ig-like lectin 9 (Homo sapiens) (UniProt Q9Y336). Put plainly: Hs-Siglec9 ALPHAscreen SOP 20170721. As to conditions: 10 µM. On the technique in general: In Alpha technology, singlet oxygen from a donor bead excites a nearby acceptor bead.
A further assay concerns Trypanosoma cruzi. Put plainly: Trypanosoma cruzi phosphomannomutase and mannose-1-phosphate guanylyltransferase assay. To be noted: 10 µM. The format is functional.
Assay [4] addresses T2, Arginase-2, mitochondrial (Homo sapiens) (UniProt P78540).
T2 sequence (whole entry): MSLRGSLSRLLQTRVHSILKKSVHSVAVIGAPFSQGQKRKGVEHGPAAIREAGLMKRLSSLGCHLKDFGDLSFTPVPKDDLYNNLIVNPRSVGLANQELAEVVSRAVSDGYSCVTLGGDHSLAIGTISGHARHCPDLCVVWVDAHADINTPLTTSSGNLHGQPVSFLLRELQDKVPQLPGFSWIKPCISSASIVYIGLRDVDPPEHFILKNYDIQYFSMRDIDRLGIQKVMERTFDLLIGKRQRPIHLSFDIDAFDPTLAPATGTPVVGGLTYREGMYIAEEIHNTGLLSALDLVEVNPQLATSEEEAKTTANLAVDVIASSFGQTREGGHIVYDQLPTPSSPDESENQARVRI
Briefly: in vitro enzyme assay to detect the production of urea directly proportional to the activity of Arginase II. Also: in the data most compounds retested in dose-response had high values. The format is functional. To be noted: 33.3 µM.

Assay [5] has as its target T3, Proteasome subunit beta (Trypanosoma cruzi) (UniProt O96673).
T3 sequence (whole entry): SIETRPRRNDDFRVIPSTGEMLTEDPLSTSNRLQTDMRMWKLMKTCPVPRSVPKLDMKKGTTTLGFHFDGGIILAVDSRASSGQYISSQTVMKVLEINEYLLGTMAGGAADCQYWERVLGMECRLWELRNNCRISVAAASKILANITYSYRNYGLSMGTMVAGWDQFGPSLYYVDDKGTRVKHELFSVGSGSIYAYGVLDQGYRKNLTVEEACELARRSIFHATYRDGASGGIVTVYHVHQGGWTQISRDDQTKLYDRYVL
Briefly: Trypanosoma cruzi proteasome chymotrypsin-like activity (TcProtChymo) assay. Also: in the data most compounds retested in dose-response had high values. To be noted: 9.37 µM. The format is functional.

For a further assay, the species on record is Homo sapiens. Put plainly: To identify inhibition of the IFN signalling (Jak-Stat) pathway via expression of an eGFP reporter gene under the control of an IFN-stimulated response element (ISRE) containing MxA promoter. To be noted: 30 µM. The format is functional.
Assay [6] concerns the target T4, Tyrosyl-tRNA synthetase, putative (Trypanosoma cruzi (strain CL Brener)) (UniProt Q4DSP6).
T4 sequence (whole entry): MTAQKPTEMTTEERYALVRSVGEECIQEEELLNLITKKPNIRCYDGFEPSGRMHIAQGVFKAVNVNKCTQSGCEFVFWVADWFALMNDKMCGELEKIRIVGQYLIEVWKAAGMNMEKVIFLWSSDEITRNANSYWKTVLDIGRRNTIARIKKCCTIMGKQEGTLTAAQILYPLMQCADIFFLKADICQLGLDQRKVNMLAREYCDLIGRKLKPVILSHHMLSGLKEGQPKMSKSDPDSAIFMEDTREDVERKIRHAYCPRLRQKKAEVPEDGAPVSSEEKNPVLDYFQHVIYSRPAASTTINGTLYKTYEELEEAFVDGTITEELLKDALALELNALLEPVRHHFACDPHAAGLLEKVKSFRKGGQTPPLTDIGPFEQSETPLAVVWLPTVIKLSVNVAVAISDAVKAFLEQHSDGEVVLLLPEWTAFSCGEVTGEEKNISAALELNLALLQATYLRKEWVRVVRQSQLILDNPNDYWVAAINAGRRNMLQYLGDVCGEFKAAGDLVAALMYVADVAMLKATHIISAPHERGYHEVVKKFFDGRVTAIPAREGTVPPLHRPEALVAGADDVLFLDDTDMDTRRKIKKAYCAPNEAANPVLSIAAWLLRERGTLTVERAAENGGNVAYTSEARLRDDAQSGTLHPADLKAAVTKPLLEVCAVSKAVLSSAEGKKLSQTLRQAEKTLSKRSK
Put plainly: Trypanosoma cruzi tyrosyl tRNA synthetase (TcYRS) _High Tyrosine SOP. Also: in the data most compounds retested in dose-response had high values. The class given is functional. To be noted: 30 µM.

Assay [7] has as its target T4, Tyrosyl-tRNA synthetase, putative (Trypanosoma cruzi (strain CL Brener)). Put plainly: Trypanosoma cruzi tyrosyl tRNA synthetase (TcYRS) SOP. To be noted: 30 µM. The class given is functional.
The target in assay [8] is Chromo domain-containing protein 1 (Saccharomyces cerevisiae (strain ATCC 204508 / S288c) (Baker's yeast)) (UniProt P32657). Put plainly: ScCHD-1 Enzyme Inhibition Assay. Also: in the data most compounds retested in dose-response had high values. The class given is functional. To be noted: 30 µM.

For some assays here: Entries with a potency or affinity are not part of this list.

Sequence of Sialic acid-binding Ig-like lectin 9 (Homo sapiens) (Q9Y336 whole entry): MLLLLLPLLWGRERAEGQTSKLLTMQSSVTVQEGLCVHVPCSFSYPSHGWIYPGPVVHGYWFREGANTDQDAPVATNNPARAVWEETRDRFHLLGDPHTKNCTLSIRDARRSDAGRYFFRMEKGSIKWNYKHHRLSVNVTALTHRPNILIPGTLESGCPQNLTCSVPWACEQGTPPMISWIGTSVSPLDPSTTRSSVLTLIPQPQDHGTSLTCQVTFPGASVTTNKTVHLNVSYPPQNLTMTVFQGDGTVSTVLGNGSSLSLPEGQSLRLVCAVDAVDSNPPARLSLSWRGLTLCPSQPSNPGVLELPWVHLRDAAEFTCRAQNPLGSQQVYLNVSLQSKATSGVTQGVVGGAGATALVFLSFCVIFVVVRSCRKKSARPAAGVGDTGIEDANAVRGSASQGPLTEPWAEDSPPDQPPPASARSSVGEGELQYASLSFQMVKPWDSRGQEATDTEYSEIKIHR
Sequence of Chromo domain-containing protein 1 (Saccharomyces cerevisiae (strain ATCC 204508 / S288c) (Baker's yeast)) (P32657 whole entry, the tested form may be a part): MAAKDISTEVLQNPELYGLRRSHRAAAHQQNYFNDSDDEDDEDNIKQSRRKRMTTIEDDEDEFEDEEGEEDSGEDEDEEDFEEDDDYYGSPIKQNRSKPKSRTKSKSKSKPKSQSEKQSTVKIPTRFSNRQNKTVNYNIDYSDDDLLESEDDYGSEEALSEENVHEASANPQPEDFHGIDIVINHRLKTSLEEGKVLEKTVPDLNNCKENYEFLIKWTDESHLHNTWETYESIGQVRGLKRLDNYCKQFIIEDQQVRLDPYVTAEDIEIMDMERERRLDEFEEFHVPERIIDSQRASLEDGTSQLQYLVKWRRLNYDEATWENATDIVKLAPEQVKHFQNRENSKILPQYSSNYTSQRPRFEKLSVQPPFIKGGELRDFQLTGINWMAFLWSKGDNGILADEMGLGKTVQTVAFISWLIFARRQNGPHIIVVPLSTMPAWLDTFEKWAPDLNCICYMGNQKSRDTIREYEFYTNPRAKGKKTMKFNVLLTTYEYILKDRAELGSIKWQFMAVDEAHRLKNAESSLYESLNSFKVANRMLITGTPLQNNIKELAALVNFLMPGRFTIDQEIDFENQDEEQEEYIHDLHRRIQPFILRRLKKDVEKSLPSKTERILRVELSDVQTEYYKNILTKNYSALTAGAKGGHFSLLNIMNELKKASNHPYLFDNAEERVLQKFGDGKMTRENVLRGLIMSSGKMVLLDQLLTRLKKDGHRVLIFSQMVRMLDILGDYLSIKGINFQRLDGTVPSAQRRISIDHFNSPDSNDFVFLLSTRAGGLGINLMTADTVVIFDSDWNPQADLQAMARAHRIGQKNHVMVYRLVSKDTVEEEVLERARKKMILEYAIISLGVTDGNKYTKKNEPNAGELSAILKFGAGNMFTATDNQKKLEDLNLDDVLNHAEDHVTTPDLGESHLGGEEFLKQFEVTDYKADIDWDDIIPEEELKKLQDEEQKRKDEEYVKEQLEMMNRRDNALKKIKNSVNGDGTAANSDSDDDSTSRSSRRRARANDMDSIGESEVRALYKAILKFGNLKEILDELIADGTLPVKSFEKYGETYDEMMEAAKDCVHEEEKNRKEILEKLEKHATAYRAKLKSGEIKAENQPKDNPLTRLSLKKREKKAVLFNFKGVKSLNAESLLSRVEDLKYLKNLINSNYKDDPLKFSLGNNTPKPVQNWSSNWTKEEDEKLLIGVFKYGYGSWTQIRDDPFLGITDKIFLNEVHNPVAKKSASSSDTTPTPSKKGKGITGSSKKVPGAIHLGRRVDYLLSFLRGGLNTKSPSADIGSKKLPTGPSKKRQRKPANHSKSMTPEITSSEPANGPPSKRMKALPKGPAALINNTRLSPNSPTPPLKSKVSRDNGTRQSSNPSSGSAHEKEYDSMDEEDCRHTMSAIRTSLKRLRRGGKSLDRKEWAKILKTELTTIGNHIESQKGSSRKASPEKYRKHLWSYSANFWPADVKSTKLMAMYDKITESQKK
Sequence of Protein translocase subunit SecA (Escherichia coli (strain K12)) (P10408 whole entry): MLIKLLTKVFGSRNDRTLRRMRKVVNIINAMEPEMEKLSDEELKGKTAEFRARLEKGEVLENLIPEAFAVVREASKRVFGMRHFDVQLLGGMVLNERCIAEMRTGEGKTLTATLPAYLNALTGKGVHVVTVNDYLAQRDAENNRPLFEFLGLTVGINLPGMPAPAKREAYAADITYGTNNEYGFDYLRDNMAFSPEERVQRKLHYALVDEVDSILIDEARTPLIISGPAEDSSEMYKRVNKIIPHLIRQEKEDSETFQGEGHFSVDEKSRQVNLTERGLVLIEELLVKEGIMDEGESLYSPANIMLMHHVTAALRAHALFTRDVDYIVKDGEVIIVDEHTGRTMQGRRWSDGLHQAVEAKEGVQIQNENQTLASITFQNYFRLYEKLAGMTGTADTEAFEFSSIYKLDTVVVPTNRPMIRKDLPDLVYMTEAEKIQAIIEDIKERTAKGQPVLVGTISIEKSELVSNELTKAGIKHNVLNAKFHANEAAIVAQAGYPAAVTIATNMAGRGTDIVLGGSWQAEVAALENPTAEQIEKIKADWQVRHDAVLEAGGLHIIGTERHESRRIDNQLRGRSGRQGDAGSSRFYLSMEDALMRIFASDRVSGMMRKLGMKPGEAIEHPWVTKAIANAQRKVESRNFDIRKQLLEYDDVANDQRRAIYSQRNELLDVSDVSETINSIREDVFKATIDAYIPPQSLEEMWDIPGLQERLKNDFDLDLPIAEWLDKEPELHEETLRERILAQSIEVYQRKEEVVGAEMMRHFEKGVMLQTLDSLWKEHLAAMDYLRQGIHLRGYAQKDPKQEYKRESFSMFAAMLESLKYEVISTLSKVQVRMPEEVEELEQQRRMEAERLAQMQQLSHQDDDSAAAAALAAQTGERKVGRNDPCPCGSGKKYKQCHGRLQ

In the case of `Cc1cccc(CN2C[C@@H]3COC[C@]3(CNC(=O)c3ccsc3)C2)n1`, the Percent Effect is -7.55% in assay [1]; 9.09% in [2]; -4.17% in assay [3]; 1.27% in the assay on Trypanosoma cruzi; -3.64% in assay [4]; 22.3% in [5]. Besides, the Percent Effect in the assay listed under Homo sapiens was -5.86%; in [6], 7.89%; in assay [7], 12.8%; in [8], 108%.
With `Cc1ccc(NC2CCN(C(=O)c3cc(C(N)=O)cs3)CC2)nn1`, the Percent Effect in [1] is -3.49%; in assay [2] it was 2.67%; in [3], 2.8%; with Trypanosoma cruzi, 1.41%; in assay [4], 0.444%; in [5] it was 7.55%. For the same compound, the Percent Effect in the assay filed under Homo sapiens was 21.6%; in [6] it was 1.58%; in assay [7], 5.13%; in assay [8], -4.07%.
`Cc1cccc(CN2CCC3(CCN(Cc4ccccn4)C3)C2=O)c1` (stereo not given): the Percent Effect in assay [1] was -10.9%; in assay [2], 6.49%; in assay [3], 0.239%; in the assay on Trypanosoma cruzi, -2.81%; in [4] it was 3.65%; in assay [5], 6.95%. The Percent Effect in the assay listed under Homo sapiens is 19%; in [6], -0.966%; in assay [7], 0%; in [8], -12.5%.
Consider `CC(O)CN1CCC(CNCc2ccccc2OC(F)(F)F)CC1` (stereo not given), for which the Percent Effect in assay [1] was -4.07%; in [2], 10.3%; in assay [3], -7.91%; with Trypanosoma cruzi it was 7.98%; in [4] it was -1.64%; in assay [5], 9.81%. The Percent Effect in the assay filed under Homo sapiens was 2.5%; in [6] it was 0.478%; in assay [7], 10.8%; in [8], -0.0569%.
In the case of `Cc1nc(COc2ccc(CNCC3CN(C)CCO3)cc2)cs1` (stereo not given), the Percent Effect in assay [1] is -3.51%; in [2] it was 2.6%; in assay [3], 0.562%; with Trypanosoma cruzi, -3.73%; in [4], 3.07%; in assay [5], 3.16%. Moreover, the Percent Effect in the assay listed under Homo sapiens was 18.8%; in [6] it was -0.98%; in [7] it was -2.35%; in [8], -1.69%.
`CC(C)c1nnc2n1CCN(C(=O)c1cccc(C(F)(F)F)c1)C2`: the Percent Effect in assay [1] was -5.89%; in [2], 18.7%; in assay [3], 10%; in the assay on Trypanosoma cruzi, 2.81%; in assay [4] it was 1.33%; in [5], 6.19%. The Percent Effect is 7.24% in the assay listed under Homo sapiens, 6.84% in assay [6], 15.4% in [7] and -7.15% in assay [8].
On to `Fc1ccccc1Cc1noc(CN2CCCC(CN3CCCC3)C2)n1` (stereo not given), for which the Percent Effect in [1] is -7.22%; in [2] it was -2.7%; in assay [3] it was 4.23%; with Trypanosoma cruzi it was 7.86%; in assay [4] it was -2.45%; in [5] it was 3.08%. In addition, the Percent Effect in the assay filed under Homo sapiens was -6.53%; in [6], 6.92%; in [7], 12.2%; in assay [8], -3.21%.
For the compound `O=C(c1cc[nH]n1)N1CCCC(c2cccc(-n3ccnc3)n2)C1` (stereo not given), the Percent Effect in assay [1] was -1.25%; in assay [2], 12%; in [3] it was 2.15%; in the assay on Trypanosoma cruzi it was -1.77%; in assay [4], 4.42%; in assay [5], 8.05%. Also, the Percent Effect in the assay filed under Homo sapiens was 13.7%; in [6], 5.29%; in assay [7], 12.5%; in assay [8], -21.6%.
Take `O=C(c1ccccn1)N1CCN(c2ccc(-c3cccnc3)nn2)CC1`: the Percent Effect in [1] was -3.31%; in [2] it was 11.7%; in [3] it was 4.87%; with Trypanosoma cruzi it was 1.31%; in assay [4] it was 4.11%; in assay [5] it was 21.7%. Besides, the Percent Effect in the assay listed under Homo sapiens was 1.87%; in assay [6], 0.966%; in [7], 10%; in assay [8], -7.95%.
As to `Cc1ccc(-c2nnc(CNCCn3cc(C)cn3)o2)cc1`, the Percent Effect in assay [1] is 0.127%; in assay [2], 7.79%; in assay [3] it was 7.81%; with Trypanosoma cruzi, -0.56%; in assay [4], 1.02%; in [5] it was 6.67%. Also, the Percent Effect is -6.58% in the assay filed under Homo sapiens, 4.9% in assay [6], 11.8% in assay [7] and -4.71% in [8].
With `Cc1cnn(CC2CCCN2C(=O)c2ccc(OC(C)C)nc2)c1` (stereo not given), the Percent Effect in assay [1] is -0.574%; in assay [2] it was -2.56%; in [3] it was 12.5%; with Trypanosoma cruzi, 0.657%; in assay [4], 4.92%; in assay [5], -5.89%. Also, the Percent Effect in the assay filed under Homo sapiens was -3.81%; in assay [6], -3.35%; in [7] it was 1.21%; in [8], 2.64%.
Take `Cc1ccc2cc(C(=O)NCCn3nc4ccccn4c3=O)[nH]c2c1`: the Percent Effect in assay [1] is -1.72%; in assay [2], 10.3%; in assay [3], -11.1%; with Trypanosoma cruzi it was -8.36%; in assay [4], 1.23%; in assay [5], 16.3%. Moreover, the Percent Effect was 19.6% in the assay listed under Homo sapiens, -1.44% in [6], 1.21% in assay [7] and -7.76% in [8].
In the case of `CC(NC(=O)N(C)CCCOc1ccc(F)cc1)c1nncn1C` (stereo not given), the Percent Effect in assay [1] was -2.67%; in assay [2], 8%; in assay [3], -3.38%; with Trypanosoma cruzi, 0.803%; in assay [4] it was 5.76%; in [5] it was 17.4%. In addition, the Percent Effect in the assay filed under Homo sapiens is 8.6%; in assay [6], 4.74%; in assay [7], 10.3%; in [8], -10.2%.
As to `CC(=O)N1CCCN(CC(C)(O)c2cccc(C(F)(F)F)c2)CC1` (stereo not given), the Percent Effect is -3.98% in [1]; 10.4% in assay [2]; 8.53% in assay [3]; 2.42% with Trypanosoma cruzi; -7.99% in [4]; 3.51% in [5]. The Percent Effect in the assay filed under Homo sapiens is -6.46%; in assay [6], 6.86%; in assay [7], 16.5%; in [8] it was -9.58%.
